High-throughput results deposited in PubChem BioAssay by Broad Institute.
Only some compounds are listed: those with a hit (about 6.8% of all), similar ones and a draw of the others.
C diff growth = inhibitors of Clostridium difficile growth; Clostridium difficile clinical isolate growth, OD600, 24 h; active compounds read low; growth activity, negative = inhibition, % at 16 µg/mL (by protocol); 86,000 compounds, 0.25% hits; AID 1259249;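 active means mean growth activity at or below -80% and every replicate also at or below -80%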;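 further: 0% = DMSO wells and -100% = levofloxacin 16 µg/mL wells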
Pf Dd2 growth = P. falciparum Dd2 growth inhibition; SYBR Green, 72 h; active compounds read low; activity change, % at 10 µM; 94,000 compounds, 2.3% hits; AID 1159554; in the data active means activity change below about -80%
T cruzi growth = inhibitors of T. cruzi proliferation | T. cruzi beta-gal in NIH3T3, GalScreen luminescence, 90 h | inhibition, % at 8.34 µM | 77,000 compounds, 5.9% hits;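 active means mean inhibition above about 93%, with at least 55% of replicates each passing it, limit read from the data, passing the limit was not always enough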
* marks the source's active call; other numbers are inactive results; nt = no result shown; ! = not active in a repeat.

SMILES | C diff growth | Pf Dd2 growth | T cruzi growth
COc1ccc(S(=O)(=O)N(C)C[C@H]2OCCCC[C@H](C)Oc3ccc(NC(=O)c4ccccc4)cc3C(=O)N([C@H](C)CO)C[C@H]2C)cc1 | 16 | -87* | 57
COCC(=O)N(C[C@@H]1N[C@@H](CO)[C@H]1c1ccc(C2=CCCCC2)cc1)C(C)C | -3 | -34 | 30
COc1ccc(S(=O)(=O)N(C)C[C@H]2OCCCC[C@H](C)Oc3ccc(NS(=O)(=O)c4cccs4)cc3C(=O)N([C@@H](C)CO)C[C@H]2C)cc1 | -4 | -83* | 64
COc1ccc2c3c(n(C)c2c1)[C@@H](CO)N(S(=O)(=O)c1ccc(C)cc1)CC31CCN(S(=O)(=O)c2ccc(C)cc2)CC1 | 2 | -85* | nt
C[C@@H]1CCCCO[C@H](CN(C)C(=O)c2ccccc2)[C@@H](C)CN([C@@H](C)CO)C(=O)c2cc(NC(=O)Nc3cccc4ccccc34)ccc2O1 | 0 | -82* | 86
CC(C)NC(=O)N(C)C[C@H]1Oc2ccc(NC(=O)CCCCCC(=O)Nc3ccccc3N)cc2C(=O)N([C@H](C)CO)C[C@H]1C | 2 | -8 | -7
C[C@H]1CN([C@@H](C)CO)C(=O)c2cc(NC(=O)Nc3cccc4ccccc34)ccc2O[C@H]1CN(C)Cc1ccc(C(F)(F)F)cc1 | 12 | 13 | 53
C/C=C/c1ccc(C2[C@@H]3CN(Cc4cccc(OC)c4)C[C@H]2N3)cc1 (stereo partly specified) | 7 | -19 | nt
CCCC#Cc1cnc2c(c1)C(=O)N([C@@H](C)CO)C[C@H](C)[C@@H](CN(C)C(=O)Nc1ccccc1OC)O2 | -6 | -78 | 21
C[C@H](CO)N1C[C@H](C)[C@@H](CN(C)C(=O)Nc2ccccc2)Oc2c(NC(=O)Nc3cccc4ccccc34)cccc2C1=O | 5 | -30 | 86
CCCNC(=O)c1cc2c(c(-c3cccc(-c4cc5ccccc5o4)c3)n1)[C@H](CCO)N(C(=O)NC(C)C)C2 | 3 | -93* | nt
O=C(C[C@@H]1CC[C@@H]2[C@H](COC[C@H](O)CN2C(=O)Nc2cc(Cl)cc(Cl)c2)O1)N1CCCCC1 | nt | 8 | 60
C[C@@H]1CN([C@H](C)CO)C(=O)c2cccc(NC(=O)C3CC3)c2O[C@H]1CN(C)Cc1ccc(C(F)(F)F)cc1 | -2 | -66 | 28
CCCC(=O)N1CC2(C1)CN(Cc1ccc(Cl)cc1)[C@@H](CO)c1[nH]c3cc(OC)ccc3c12 | 7 | -92* | nt
CCNC(=O)C[C@@H]1CC[C@H]2[C@H](COc3ccc(NC(=O)c4ccc(F)cc4)cc3C(=O)N2C)O1 | 14 | -8 | 29
CN(C)C(=O)C[C@@H]1CC[C@@H]2[C@H](COc3ccc(NC(=O)Nc4cccc(Cl)c4)cc3C(=O)N2C)O1 | 3 | -14 | 30
COCC(=O)N1[C@H](C#N)[C@H](c2ccc(C#CCC3CCCC3)cc2)[C@@H]1CO | 7 | -38 | 92
O=S(=O)(Cc1ccccc1)N1[C@H](CO)[C@@H](c2ccccc2)C12CN(CCC(F)(F)F)C2 | 15 | -84* | nt
CCS(=O)(=O)N1CC2(CN(Cc3ccccc3F)[C@H](CO)c3[nH]c4cc(OC)ccc4c32)C1 | 1 | -82* | nt
COc1ccc2c3c([nH]c2c1)[C@H](CO)N(C(=O)Nc1ccc(F)cc1)CC31CN(Cc2ccc(F)cc2)C1 | 1 | -82* | nt
CCCN(C)C[C@H]1OCCCC[C@@H](C)Oc2ccc(NS(=O)(=O)c3ccc(C)cc3)cc2C(=O)N([C@H](C)CO)C[C@@H]1C | 14 | -52 | 91
CN(C)CC(=O)N1C[C@@H]2N[C@H](C1)C2c1ccc(/C=C/c2ccccc2)cc1 (stereo partly specified) | 9 | -91*! | nt
COc1ccc(C#Cc2ccc([C@@H]3[C@@H](CO)N4CCCCN(Cc5ccccc5F)C[C@H]34)cc2)cc1 | -97* | -80 | -29
CC(C)NC(=O)N(C)C[C@@H]1Oc2cc(-c3cccnc3)ccc2S(=O)(=O)N([C@@H](C)CO)C[C@H]1C | -1 | 21 | -4
CN1C(=O)c2cc(NC(=O)Nc3ccccc3F)ccc2OC[C@@H]2O[C@H](CC(=O)O)CC[C@@H]21 | -1 | 2 | -12
SMILES | C diff growth | Pf Dd2 growth | T cruzi growth
C[C@@H]1CN([C@H](C)CO)C(=O)c2cc(NS(=O)(=O)c3ccccc3)ccc2O[C@@H]1CN(C)Cc1ccc(-c2ccccc2)cc1 | 21 | 24 | 68
C[C@H]1CN([C@@H](C)CO)C(=O)c2c(c3ccccc3n2C)-c2ccccc2CO[C@@H]1CN(C)S(=O)(=O)c1ccc(F)cc1 | nt | -91* | 83
CCC(=O)N1CCCCN2[C@H](CO)[C@@H](c3ccc(/C=C/c4ccccc4)cc3)[C@@H]2C1 | 9 | 8 | 63
COc1ccc(S(=O)(=O)N(C)C[C@H]2OCCCC[C@H](C)Oc3ccc(NS(=O)(=O)c4ccccc4)cc3C(=O)N([C@H](C)CO)C[C@H]2C)cc1 | 5 | nt | 93
C[C@@H]1CN([C@H](C)CO)C(=O)c2cc(NS(=O)(=O)c3ccc(F)cc3)ccc2O[C@@H]1CN(C)Cc1ccc(-c2ccccc2)cc1 | 18 | 6 | 92
C[C@@H]1CN([C@H](C)CO)C(=O)c2cc(NC(=O)Nc3cccc4ccccc34)ccc2O[C@H]1CN(C)S(=O)(=O)c1cn(C)cn1 | -1 | -13 | nt
N#C[C@H]1[C@@H](c2ccccc2-c2ccccc2F)[C@@H](CO)N1C(=O)C1CCOCC1 | -7 | -95* | nt
CN(C)CC#Cc1cccc(-c2nc(C(=O)N[C@@H]3CCN(Cc4ccccc4)C3)cc3c2[C@H](CCO)N(S(=O)C(C)(C)C)C3)c1 (stereo partly specified) | 1 | -85* | nt
C[C@@H]1CN([C@H](C)CO)C(=O)c2cc(C#Cc3ccccc3F)cnc2O[C@H]1CN(C)S(C)(=O)=O | nt | -29 | 64
CCC(=O)N1C[C@@H](C)[C@@H](OC)CN(C)C(=O)c2cc(NS(C)(=O)=O)ccc2OC[C@H]1C | -7 | 18 | 1
C[C@H]1CN([C@@H](C)CO)C(=O)c2cc(NS(C)(=O)=O)ccc2O[C@H]1CN(C)Cc1ccncc1 | 3 | 20 | 8
N#C[C@@H]1[C@H](c2ccc(-c3ccc(F)cc3)cc2)[C@@H](CO)N1C(=O)Cc1ccccc1 | 15 | -8 | 64
Cc1noc(C)c1S(=O)(=O)Nc1ccc2c(c1)C(=O)N([C@@H](C)CO)C[C@@H](C)[C@H](CN(C)S(=O)(=O)c1ccc(F)cc1)O2 | 8 | -85* | 9
Cc1ccc(S(=O)(=O)N(C)C[C@@H]2OCCCC[C@@H](C)Oc3ccc(NC(=O)NC4CCCCC4)cc3C(=O)N([C@@H](C)CO)C[C@@H]2C)cc1 | 14 | -86* | 61
COc1ccc2c3c(n(C)c2c1)[C@@H](CO)N(S(C)(=O)=O)CC31CCN(C(=O)CN(C)C)CC1 | -2 | -89* | nt
C[C@H]1CN([C@@H](C)CO)C(=O)CCCn2nncc2CO[C@@H]1CN(C)C(=O)C1CCCCC1 | nt | 10 | -75
C[C@@H]1CN([C@H](C)CO)C(=O)c2cc(NC(=O)Nc3ccc(F)cc3)ccc2O[C@H]1CN(C)C(=O)Nc1ccc(F)cc1 | 0 | 10 | 18
COc1ccc(S(=O)(=O)N(C)C[C@H]2OCCCC[C@@H](C)Oc3ccc(NC(=O)NC4CCCCC4)cc3C(=O)N([C@@H](C)CO)C[C@H]2C)cc1 | 3 | -61 | 93
COCC(=O)N1CC2(C1)CN(C(=O)c1ccccn1)[C@H](CO)c1c2c2ccc(OC)cc2n1C | nt | 26 | nt
C[C@H](O)C#Cc1ccc2c(c1)O[C@H](CN(C)Cc1cccnc1)[C@H](C)CN([C@@H](C)CO)S2(=O)=O | -5 | 7 | nt
CCCNC(=O)N1CC2(CN(C(=O)C3CC3)C2)c2c([nH]c3cc(OC)ccc23)[C@@H]1CO | 0 | 40 | nt
COc1ccc(-c2ccc3c(c2)[C@@H]2[C@@H](CCN2S(=O)(=O)c2ccc(OC)cc2)[C@H](CO)N3)cc1 | 0 | -58 | 49
